FBW7 activator = activators of human E3 ligase FBW7. Q969H0. AlphaScreen FBW7–phospho-cyclin E peptide binding, activator screen. AID 1259310. 650,000 tested, 0.13% active. normalized activity (activation), % at 26.1 µM; in the data active = normalized activity above about 1.9%;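 also: purified mutant Fbw7 with reduced substrate affinity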
Target sequence (Q969H0 whole entry, looked up): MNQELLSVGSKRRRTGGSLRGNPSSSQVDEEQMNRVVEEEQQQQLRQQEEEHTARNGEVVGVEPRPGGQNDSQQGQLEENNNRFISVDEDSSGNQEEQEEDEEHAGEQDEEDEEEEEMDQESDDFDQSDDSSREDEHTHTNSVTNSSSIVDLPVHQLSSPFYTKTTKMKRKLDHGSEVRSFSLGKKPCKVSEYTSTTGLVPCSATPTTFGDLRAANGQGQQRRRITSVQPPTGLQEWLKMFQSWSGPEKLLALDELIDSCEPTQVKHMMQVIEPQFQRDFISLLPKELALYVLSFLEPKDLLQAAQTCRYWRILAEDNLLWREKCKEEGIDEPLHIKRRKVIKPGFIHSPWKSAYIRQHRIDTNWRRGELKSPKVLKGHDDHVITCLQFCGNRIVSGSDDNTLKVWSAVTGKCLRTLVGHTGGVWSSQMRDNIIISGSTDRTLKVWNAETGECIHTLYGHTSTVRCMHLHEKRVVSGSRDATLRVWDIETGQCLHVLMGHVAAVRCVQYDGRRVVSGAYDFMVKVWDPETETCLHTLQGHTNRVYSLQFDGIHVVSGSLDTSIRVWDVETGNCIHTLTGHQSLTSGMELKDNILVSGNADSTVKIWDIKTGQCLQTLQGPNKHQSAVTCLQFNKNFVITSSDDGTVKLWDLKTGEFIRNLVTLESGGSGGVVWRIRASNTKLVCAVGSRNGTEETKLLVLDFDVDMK
TEAD-YAP block = TEAD-YAP interaction inhibition; 640,000 tested, 1.4% active; AID 1259422; HEK-TIYL cells, TEAD-Gal4/YAP UAS-luciferase luminescence; inhibition, % at 9.12 µM; in the data active = inhibition above about 32%
GPR151 ag = activates the human receptor GPR151; 650,000 tested, 1% active; activation, % at 11.2 µM; Q8TDV0; PathHunter beta-arrestin GPR151 cells, luminescence; in the data active = activation above about 4.9%
MITF primary = human MITF inhibition, primary screen; O75030; AlphaScreen MITF homodimerization, bead proximity signal; inhibition, % at 2.6 µM; 650,000 tested, 0.91% active; AID 1259374; in the data active = inhibition above about 50%
GPR151 conf act = human GPR151 activation, confirmation screen | shares compounds with GPR151 ag | GPR151 PathHunter beta-arrestin cells, luminescence, 90 min; % of EA-reagent control over plate median | activation, % at 11.2 µM | 6,700 tested, under 10 active | AID 1508609;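 active = mean percent activation across replicates above the confirmation screen cutoff of 4.91%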
GPR119 counter = activates human GPR119 in a GPR151 counter-screen. shares compounds with GPR151 ag. GPR119 PathHunter beta-arrestin cells, luminescence, 90 min; 0 = compound-well median, 100 = enzyme-acceptor control. activation, % at 11.2 µM. 6,700 tested, 0.3% active;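 active = mean percent activation in the counterscreen above 29.09%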;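 also: counterscreen on off-target GPR119 to flag nonselective hits from the GPR151 activator screen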
Large screens that a line does not name were inactive (follow-up assays come after a bar, where shown); ! = repeats disagree. Shown are actives, neighbours in structure and some others; about 3.5% of the full set was active somewhere.

COc1cccn2c(C(=O)Nc3ccc(Cl)cc3)c(C(F)(F)F)nc12	GPR151 ag 14 | GPR151 conf act inactive | GPR119 counter inactive
O=C1N(c2ccc3c(c2)OCO3)C(c2cccc(F)c2)C1(F)F (configuration not stated)	none
Cc1cc(C)cc(C(=O)Nc2nnc(C(F)(F)F)s2)c1	none
COc1ccc(-c2nnc(SCc3nc4ccccc4[nH]3)n2-c2ccccc2)cc1OC	GPR151 ag 5.0 | GPR151 conf act inactive | GPR119 counter inactive
CC(C)(C)c1ccc(C(=O)NNC(=O)Cc2ccc(Cl)cc2)cc1	none
CCC(C)C(=O)Nc1ccc(O)cc1C(=O)O (configuration not stated)	none
CCN(CC)CCN1C(=O)c2ccccc2NC1c1ccc(Cl)cc1 (configuration not stated)	GPR151 ag 7.6 | GPR151 conf act inactive | GPR119 counter inactive
CC1(C)CC(=O)C2=C(C1)N(c1sc3c(c1C#N)CCCCC3)C(N)=C(C#N)C2c1cccs1 (configuration not stated)	none
N#Cc1c(NC(=O)CN2CCN(c3ccccc3F)CC2)sc2c1CCCC2	GPR151 ag 6.6 | GPR151 conf act inactive | GPR119 counter inactive
O=C(Cc1cccs1)N/N=C\c1ccc(O)c(O)c1	GPR151 ag 5.3 | GPR151 conf act inactive | GPR119 counter inactive
COc1ccccc1Nc1ncnc2c1c(-c1ccccc1)cn2-c1ccccc1	GPR151 ag 6.8 | GPR151 conf act inactive | GPR119 counter inactive
Cc1nc(SCC(O)CCl)c([N+](=O)[O-])[nH]1 (configuration not stated)	GPR151 ag 8.5 | GPR151 conf act inactive | GPR119 counter inactive
O=C(Nc1nc2ccccc2s1)c1ccccc1O	none
Cc1cc(S(=O)(=O)NC2CCCCC2)ccc1OCC(=O)Nc1ccccc1F	GPR151 ag 5.0 | GPR151 conf act inactive | GPR119 counter inactive
Cc1sc(NC(=O)c2ccc(N3CCCCC3)c([N+](=O)[O-])c2)c(C#N)c1C	GPR151 ag 13 | GPR151 conf act inactive | GPR119 counter inactive
O=C(/C=C/c1ccc([N+](=O)[O-])cc1)Nc1ccccc1Cl	GPR151 ag 7.4 | GPR151 conf act inactive | GPR119 counter inactive
CCOc1nc(NCCC2=CCCCC2)nc(OCC)n1	GPR151 ag 9.8 | GPR151 conf act inactive | GPR119 counter inactive
O=C(Nc1ccc(N2CCCCC2)cc1)c1cc([N+](=O)[O-])ccc1N1CCOCC1	none
Nc1cccc(C(=O)CC2(O)C(=O)N(Cc3cccc4ccccc34)c3ccccc32)c1 (configuration not stated)	none
NCCCC[C@@H]1NC(=O)[C@@H]2C[C@H](NCc3ccccc3)CN2C1=O	none
O=C1CN(c2ccc(Cl)cc2)S(=O)(=O)c2ccccc2N1	GPR151 ag 5.6 | GPR151 conf act inactive | GPR119 counter inactive
CN(CC1COCCO1)C(=O)c1cc(COc2c(F)cccc2F)on1 (configuration not stated)	GPR151 ag 16.2 | GPR151 conf act inactive | GPR119 counter inactive
Cc1sc2ncnc(Nc3ccncc3)c2c1C	GPR151 ag 5.3 | GPR151 conf act inactive | GPR119 counter inactive
COc1ccccc1N1CCN(S(=O)(=O)c2cc(C)sc2C)CC1	GPR151 ag 6.1 | GPR151 conf act inactive | GPR119 counter inactive
O=C(O)COc1ccc(/C=N/NC(=O)Cn2nnc(-c3ccccc3Cl)n2)cc1	GPR151 ag 7.8 | GPR151 conf act inactive | GPR119 counter inactive
O=C(CNc1ccc(F)cc1)N/N=C/c1ccccc1Cl	none
O=C(COC(=O)c1cc(F)c(F)cc1Cl)Nc1ccc(F)cc1	none
CCOC(=O)c1ccc(NC(=S)Nc2ccccn2)cc1	GPR151 ag 5.0! | GPR151 conf act inactive | GPR119 counter inactive
CC(C)Cn1c(SCc2ccc([N+](=O)[O-])cc2)nnc1-c1ccncc1	GPR151 ag 5.9 | GPR151 conf act inactive | GPR119 counter inactive
CCOC(=O)c1c(NC(=O)CSc2nnc(CNC(=O)c3cccc(F)c3)n2-c2ccc([N+](=O)[O-])cc2)sc2c1CCCCC2	GPR151 ag 5.5 | GPR151 conf act inactive | GPR119 counter inactive
O=C(Nc1ccc2c(c1O)C(=O)c1ccccc1C2=O)c1ccccc1	none
O=[N+]([O-])c1cccc(Nc2nc(-c3ccccc3)c3cc(Br)ccc3n2)c1	none
NC(=O)c1ccccc1OS(=O)(=O)c1ccc(Cl)cc1F	none
CC(C)c1csc(CN2CCCC(CNC(=O)c3cccs3)C2)n1 (configuration not stated)	GPR151 ag 6.1 | GPR151 conf act inactive | GPR119 counter inactive
CN1CCCN(Cc2ccc(F)cc2)CC1	GPR151 ag 6.0 | GPR151 conf act inactive | GPR119 counter inactive
Cc1nc2sccn2c(=O)c1S(=O)(=O)N1CCCCCC1	none
CC(C)CC(=O)N(c1ccccc1)C1C=CS(=O)(=O)C1 (configuration not stated)	none
Cc1ccc2c(NC(=O)c3ccc(Cl)cc3)noc2n1	GPR151 ag 7.1 | GPR151 conf act inactive | GPR119 counter inactive
CC1Cc2ccccc2N1S(=O)(=O)c1ccccc1F (configuration not stated)	none
O=C1C(Cl)=C(NCCO)C(=O)N1c1ccc(Cl)cc1	GPR151 ag 5.1 | GPR151 conf act inactive | GPR119 counter inactive
CC(=O)c1cccc(-c2ncc(C)c(NCc3ccccc3)n2)c1	none
N#CCOc1ccc2c(=O)c(Oc3ccccc3Cl)coc2c1	GPR151 ag 5.6 | GPR151 conf act inactive | GPR119 counter inactive
O=CN1CCn2c3c(c(=O)c4cc(C5CCCCC5)ccc42)CCC31 (configuration not stated)	GPR151 ag 7.3 | GPR151 conf act inactive | GPR119 counter inactive
Cc1cccc2nc(Cn3ccccc3=O)cn12	none
CCN1CCN(S(=O)(=O)c2ccc3c(c2)SCC(=O)N3)CC1	none
Cc1csc(NC(=O)CSCC(=O)Nc2ccccc2)n1	GPR151 ag 6.9 | GPR151 conf act inactive | GPR119 counter inactive
O=C(c1ccc(CS(=O)(=O)Cc2ccc(F)cc2)o1)N1CCCCC1	GPR151 ag 5.3 | GPR151 conf act inactive | GPR119 counter inactive
COc1ccc(-c2ncnn2-c2sc3c(c2C#N)CCCCC3)cc1OC	none
Cc1cc(NS(=O)(=O)c2ccc(Cl)cc2)nn1CC(=O)NCc1ccco1	none
CCOc1ccc(Cl)cc1S(=O)(=O)N1CCN(c2ccc(F)cc2)CC1	GPR151 ag 5.0 | GPR151 conf act inactive | GPR119 counter inactive
N#Cc1c2c(n[nH]c1=O)C(=O)c1ccccc1-2	none
Cc1sc(NC(=O)c2ccco2)c(CN2CCN(CCO)CC2)c1C	GPR151 ag 25 | GPR151 conf act inactive | GPR119 counter inactive
COc1cccc(CNCCC2CCC(=O)N2CCc2ccccc2)c1 (configuration not stated)	none

From PubChem BioAssay
